Test results from PubChem BioAssay AID720534 (National Center for Advancing Translational Sciences (NCATS), 2013).
The whole screen tested about 1,600 compounds, of which about 990 (62%) were called active. Inconclusive results (about 30%) are left out. Calls follow the shape of the dose curve; as a rule, active = well fitted inhibition curve with a large enough effect; inconclusive = small, poorly fitted or top-dose-only effect; inactive = no such curve, though single readings can be large or run the other way. The set was probably picked from earlier hits. Not all results are given here.

assay: qHTS for Inhibitors of TGF-b: Confirmation of Cherry Picks; settings: HepG2 CAGA-GFP TGF-b reporter, GFP fluorescence, 18 h, cells stimulated with TGF-beta, 500 pg/mL; series mostly up to 46.1 µM; also: nearly all actives have a fitted effect of over 65% in size
Source text: TGF-b is a main component in the TGF-b signaling pathway which plays diverse roles in cellular and development pathways. TGF-b is mediated through transcription factors called "Smads". Although the Smad-dependent pathway is the primary canonical TGF-b signaling mode, TGF-b1 can also activate alternative signaling pathways, including those involving MAPK (ERK, JNK and p38). This interaction may mediate or enhance Smad-dependent responses, or can exert Smad-independent effects. The complexity of this signaling cascade allows the TGF-b superfamily to perform unique, overlapping or redundant functions. We believe that targeting the TGF-beta pathway at the Smad-transcription factor level may eliminate the consequences of disrupting the entire pathway and offer specificity without affecting other signaling pathways. Smad3 is the primary transducer of TGF-b's signals and Smad3 regulates many functions attributed to TGF-b signaling. We hypothesize that Smad3 inhibitors will selectively eliminate Smad3-specific TGF-beta signals without undesired off-target effects. We aim to identify Smad3-small molecule antagonists using a quantitative high throughput screening (qHTS) approach. In this assay, hits identified from the primary screen were re-tested. MH087449NIH Chemical Genomics Center [NCGC] NIH Molecular Libraries Probe Centers Network [MLPCN] MLPCN Grant: MH087449 Assay Submitter (PI): Sushil Rane, National Institute of Diabetes and Kidney Diseases
Suspensions of trypsinized HEPG2 CAGA-GFP cells were dispensed into white, tissue culture-treated, solid 1536-well plates at 5uL/well (1000 cells/well final concentration) in DMEM medium supplemented with 1% FBS. Plates were incubated at 37 degrees C for 2 hours, after which 23 nL of compounds or DMSO were delivered to each well using a pin tool. One uL of recombinant TGF-beta in DMEM (1% FBS) was then dispensed (500 pg/mL final concentration), and plates were incubated at 37 degrees C for 18 hours. The plates were measured on an Acumen eX3 Explorer plate reader for GFP fluorescence (ex488/em500-530). GFP values were calculated by determining the mean GFP fluorescence of individual cells, and compiling these values for each well to determine a total well GFP signal. The %Activity was determined from the corrected fluorescence values. A titration of the known TGF-B inhibitor SB431542 was included to monitor plate performance, while unstimulated HEPG2 (-TGF-B) control wells were used to normalize %Activity of identified inhibitors; unstimulated wells corresponded to 100%Activity (full inhibition), while stimulated cell controls (+DMSO) were used to normalize 0%Activity (no inhibition). Concentration-response curves were fitted to the signals arising from the resulting fluorescence. The concentration-effect curves were then classified based on curve quality (r2), response magnitude and degree of measured activity, and compounds were subsequently categorized based on their curve class.
Potency is read from the fitted curve at half-maximal effect.

Row | Compound | Potency
1 | Cc1cccc(CS(=O)(=O)c2ncc(Cl)c(C(=O)Nc3ccc(F)cc3)n2)c1 | 5.17 µM (active)
2 | O=C(Nc1ccc(Cl)cc1)Nc1nnc(/C=C/c2ccccc2)s1 | inactive
3 | COc1ccc(-c2onc(C)c2-c2ccc3c(c2)OCCO3)c(O)c1 | 16.4 µM (active)
4 | Cc1ccc(S(=O)(=O)Nc2nc3ccccc3nc2N2CCc3ccccc3C2)cc1 | 18.4 µM (active)
5 | Oc1c(CN2CCN(c3ccc(F)cc3)CC2)cc(Cl)c2cccnc12 | 6.51 µM (active)
6 | CCOC(=O)C1=C(N)N(c2ccc(C)cc2)C2=C(C(=O)CCC2)C1c1cccs1 (stereo not drawn) | 23.1 µM (active)
7 | COc1ccc2nc(N3CCN(C(=O)c4ccc([N+](=O)[O-])o4)CC3)sc2c1 | 20.6 µM (active)
8 | COC(=O)COc1cccc2c(=O)n(CC(=O)NCc3ccccc3)ccc12 | inactive
9 | O=C(NC1=CC(=O)c2ccccc2C1=O)c1ccccc1 | 5.17 µM (active)
10 | CC(=O)c1cccc(-c2cnc3c(NC=O)cc(-c4ccc(N(C)C)cc4)cn23)c1 | 7.31 µM (active)
11 | Cn1c(=O)n(C)c2cc(S(=O)(=O)N3CCCc4ccccc43)ccc21 | inactive
12 | Clc1ccc(Nc2nc(-c3cccs3)cs2)nc1 | 13 µM (active)
13 | COC(=O)N/N=C/c1cn(CCCOc2ccc(C)cc2)c2ccccc12 | 14.6 µM (active)
14 | Cc1oc2c(F)c(F)c(F)c(F)c2c1S(=O)(=O)Nc1cccc(C(F)(F)F)c1 | 20.6 µM (active)
15 | c1ccc(-c2cn3c(n2)CCc2ccc4cccnc4c2-3)cc1 | inactive
16 | CC(=NNC(=S)N1CCCCCC1)c1ccccn1 | 0.651 µM (active)
17 | CN(C)c1nc(=Nc2cccc(Cl)c2)ss1 | 5.17 µM (active)
18 | Cc1cccc(-c2nc(Nc3ccc(O)cc3)c3ccccc3n2)c1 | 18.4 µM (active)
19 | Clc1cccc(Cc2c(-c3cccc(Cl)c3)nc3ccc(Cl)cn23)c1 | 18.4 µM (active)
20 | CC(=O)c1ccc(-c2cnc3c(NC=O)cc(-c4cccc(NS(C)(=O)=O)c4)cn23)cc1 | 0.731 µM (active)
21 | COc1cc(/C=C2\Oc3ccc(C#Cc4ccc(O)cc4)cc3C2=O)cc(OC)c1 | 6.51 µM (active)
22 | COc1ccc(C(=O)c2c3ccc([N+](=O)[O-])cc3[n+]([O-])n2CCCN)cc1 | 18.4 µM (active)
23 | Cc1nn(-c2ccccc2)c(C)c1/C=N/NC(=O)CSc1nc2ccccc2c(=O)n1-c1ccccc1 | 2.31 µM (active)
